Test results taken from ChEMBL document CHEMBL3988442, “University of Dundee, Small-Polar-MMV Screening Library” (2021).
For some assays here: Potency and affinity values are given separately.

Assays:
Set-up in all cases: scale not given: direction of the effect not stated beside the values
[1] = target: Protein translocase subunit SecA (Escherichia coli (strain K12)) (UniProt P10408); experiment: Assay to Identify E. coli SecA ATPase Inhibitors; assay type: functional; details: 30 µM
[2] = target: T1, Ubiquitin-activating enzyme e1, putative (Leishmania donovani (strain BPK282A1)) (UniProt E9BSI1); experiment: Leishmania donovani Ubiquitin Activating Enzyme (LdE1); assay type: functional; details: 30 µM
T1 sequence (whole entry): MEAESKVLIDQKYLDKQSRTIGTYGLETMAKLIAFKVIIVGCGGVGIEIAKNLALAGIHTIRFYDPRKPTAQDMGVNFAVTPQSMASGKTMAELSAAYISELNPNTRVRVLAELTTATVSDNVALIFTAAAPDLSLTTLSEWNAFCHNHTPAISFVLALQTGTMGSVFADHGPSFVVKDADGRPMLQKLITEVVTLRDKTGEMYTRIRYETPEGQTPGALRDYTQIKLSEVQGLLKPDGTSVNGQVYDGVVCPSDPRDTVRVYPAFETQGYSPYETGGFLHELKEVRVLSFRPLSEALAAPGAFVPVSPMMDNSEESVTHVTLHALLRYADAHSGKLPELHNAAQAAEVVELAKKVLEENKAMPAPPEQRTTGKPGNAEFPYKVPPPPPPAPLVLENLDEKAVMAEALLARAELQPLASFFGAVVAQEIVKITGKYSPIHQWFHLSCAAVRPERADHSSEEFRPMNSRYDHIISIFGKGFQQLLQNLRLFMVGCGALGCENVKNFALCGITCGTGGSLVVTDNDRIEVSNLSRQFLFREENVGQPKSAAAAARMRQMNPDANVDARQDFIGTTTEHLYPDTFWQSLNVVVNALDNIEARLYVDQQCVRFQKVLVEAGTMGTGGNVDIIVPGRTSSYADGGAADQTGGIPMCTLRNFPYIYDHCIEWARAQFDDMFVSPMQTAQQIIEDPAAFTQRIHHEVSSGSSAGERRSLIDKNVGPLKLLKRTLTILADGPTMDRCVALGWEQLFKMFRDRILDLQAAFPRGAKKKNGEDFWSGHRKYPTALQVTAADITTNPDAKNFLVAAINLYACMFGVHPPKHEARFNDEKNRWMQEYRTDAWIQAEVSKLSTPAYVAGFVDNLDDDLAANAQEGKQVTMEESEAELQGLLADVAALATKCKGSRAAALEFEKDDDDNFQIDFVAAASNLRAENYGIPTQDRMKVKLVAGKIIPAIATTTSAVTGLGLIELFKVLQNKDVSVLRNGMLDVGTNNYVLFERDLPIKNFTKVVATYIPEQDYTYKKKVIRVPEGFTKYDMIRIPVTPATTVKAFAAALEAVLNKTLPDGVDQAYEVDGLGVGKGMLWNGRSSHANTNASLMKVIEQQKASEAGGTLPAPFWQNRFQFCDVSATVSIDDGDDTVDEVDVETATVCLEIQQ

[3] = target: AMP-activated protein kinase, AMPK (Homo sapiens) (UniProt P54646+O43741+P54619+Q9UGJ0+Q9Y478+Q13131+Q9UGI9); experiment: AMP-dependent Kinase enzyme assay. An in vitro enzyme assay that detects ADP turnover that is directly proportional to AMPK activity. This uses naive AMPK that is activated during the assay with MK-8722; assay type: functional; details: 30 µM
[4] = target: Sialic acid-binding Ig-like lectin 9 (Homo sapiens) (UniProt Q9Y336); experiment: Hs-Siglec9 ALPHAscreen SOP 20170721; details: 10 µM
Trypanosoma cruzi = experiment: Trypanosoma cruzi phosphomannomutase and mannose-1-phosphate guanylyltransferase assay; assay type: functional; details: 10 µM
[5] = target: T2, Arginase-2, mitochondrial (Homo sapiens) (UniProt P78540); experiment: in vitro enzyme assay to detect the production of urea directly proportional to the activity of Arginase II; assay type: functional; details: 33.3 µM; further: in the data most compounds retested in dose-response had high values
T2 sequence (whole entry): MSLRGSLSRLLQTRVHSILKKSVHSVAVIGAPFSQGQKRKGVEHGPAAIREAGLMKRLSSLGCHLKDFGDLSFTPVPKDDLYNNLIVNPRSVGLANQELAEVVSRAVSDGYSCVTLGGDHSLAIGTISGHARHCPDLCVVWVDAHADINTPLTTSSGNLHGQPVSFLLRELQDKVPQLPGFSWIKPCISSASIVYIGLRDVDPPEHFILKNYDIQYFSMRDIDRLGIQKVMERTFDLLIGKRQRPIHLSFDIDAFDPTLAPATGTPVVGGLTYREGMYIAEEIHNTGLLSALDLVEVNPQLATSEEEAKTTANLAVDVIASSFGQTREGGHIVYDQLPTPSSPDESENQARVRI

[6] = target: T3, Proteasome subunit beta (Trypanosoma cruzi) (UniProt O96673); experiment: Trypanosoma cruzi proteasome chymotrypsin-like activity (TcProtChymo) assay.; further: in the data most compounds retested in dose-response had high values; assay type: functional; details: 9.37 µM
T3 sequence (whole entry): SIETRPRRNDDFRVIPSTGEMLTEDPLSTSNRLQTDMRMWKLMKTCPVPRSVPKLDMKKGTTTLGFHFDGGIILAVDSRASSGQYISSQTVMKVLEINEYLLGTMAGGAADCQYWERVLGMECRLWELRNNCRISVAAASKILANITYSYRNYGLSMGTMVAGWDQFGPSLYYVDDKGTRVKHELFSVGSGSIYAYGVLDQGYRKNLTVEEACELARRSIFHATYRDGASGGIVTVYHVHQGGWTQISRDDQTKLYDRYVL

Homo sapiens = species on record: Homo sapiens; experiment: To identify inhibition of the IFN signalling (Jak-Stat) pathway via expression of an eGFP reporter gene under the control of an IFN-stimulated response element (ISRE) containing MxA promoter.; assay type: functional; details: 30 µM
[7] = target: T4, Tyrosyl-tRNA synthetase, putative (Trypanosoma cruzi (strain CL Brener)) (UniProt Q4DSP6); experiment: Trypanosoma cruzi tyrosyl tRNA synthetase (TcYRS) _High Tyrosine SOP; assay type: functional; details: 30 µM; further: in the data most compounds retested in dose-response had high values
T4 sequence (whole entry): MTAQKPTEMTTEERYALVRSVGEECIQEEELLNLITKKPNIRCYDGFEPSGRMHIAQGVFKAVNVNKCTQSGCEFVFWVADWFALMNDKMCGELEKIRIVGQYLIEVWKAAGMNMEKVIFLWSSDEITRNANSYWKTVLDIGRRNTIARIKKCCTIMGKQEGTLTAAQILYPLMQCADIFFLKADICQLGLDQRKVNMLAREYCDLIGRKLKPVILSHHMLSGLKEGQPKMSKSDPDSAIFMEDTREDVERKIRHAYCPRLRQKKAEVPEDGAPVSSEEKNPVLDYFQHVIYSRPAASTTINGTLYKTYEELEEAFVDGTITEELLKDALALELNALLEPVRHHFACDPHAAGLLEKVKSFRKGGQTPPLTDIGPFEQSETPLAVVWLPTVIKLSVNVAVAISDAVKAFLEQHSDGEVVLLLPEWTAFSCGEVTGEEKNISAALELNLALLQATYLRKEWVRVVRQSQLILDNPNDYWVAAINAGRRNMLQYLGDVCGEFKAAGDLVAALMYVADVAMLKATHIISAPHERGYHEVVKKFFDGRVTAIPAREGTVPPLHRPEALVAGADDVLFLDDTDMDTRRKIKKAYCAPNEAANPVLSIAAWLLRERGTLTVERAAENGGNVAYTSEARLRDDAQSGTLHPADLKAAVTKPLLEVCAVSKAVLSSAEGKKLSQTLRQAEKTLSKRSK

[8] = target: T4, Tyrosyl-tRNA synthetase, putative (Trypanosoma cruzi (strain CL Brener)); experiment: Trypanosoma cruzi tyrosyl tRNA synthetase (TcYRS) SOP; assay type: functional; details: 30 µM
[9] = target: Chromo domain-containing protein 1 (Saccharomyces cerevisiae (strain ATCC 204508 / S288c) (Baker's yeast)) (UniProt P32657); experiment: ScCHD-1 Enzyme Inhibition Assay; assay type: functional; details: 30 µM; further: in the data most compounds retested in dose-response had high values
Sequence of Chromo domain-containing protein 1 (Saccharomyces cerevisiae (strain ATCC 204508 / S288c) (Baker's yeast)) (P32657 whole entry, the tested form may be a part): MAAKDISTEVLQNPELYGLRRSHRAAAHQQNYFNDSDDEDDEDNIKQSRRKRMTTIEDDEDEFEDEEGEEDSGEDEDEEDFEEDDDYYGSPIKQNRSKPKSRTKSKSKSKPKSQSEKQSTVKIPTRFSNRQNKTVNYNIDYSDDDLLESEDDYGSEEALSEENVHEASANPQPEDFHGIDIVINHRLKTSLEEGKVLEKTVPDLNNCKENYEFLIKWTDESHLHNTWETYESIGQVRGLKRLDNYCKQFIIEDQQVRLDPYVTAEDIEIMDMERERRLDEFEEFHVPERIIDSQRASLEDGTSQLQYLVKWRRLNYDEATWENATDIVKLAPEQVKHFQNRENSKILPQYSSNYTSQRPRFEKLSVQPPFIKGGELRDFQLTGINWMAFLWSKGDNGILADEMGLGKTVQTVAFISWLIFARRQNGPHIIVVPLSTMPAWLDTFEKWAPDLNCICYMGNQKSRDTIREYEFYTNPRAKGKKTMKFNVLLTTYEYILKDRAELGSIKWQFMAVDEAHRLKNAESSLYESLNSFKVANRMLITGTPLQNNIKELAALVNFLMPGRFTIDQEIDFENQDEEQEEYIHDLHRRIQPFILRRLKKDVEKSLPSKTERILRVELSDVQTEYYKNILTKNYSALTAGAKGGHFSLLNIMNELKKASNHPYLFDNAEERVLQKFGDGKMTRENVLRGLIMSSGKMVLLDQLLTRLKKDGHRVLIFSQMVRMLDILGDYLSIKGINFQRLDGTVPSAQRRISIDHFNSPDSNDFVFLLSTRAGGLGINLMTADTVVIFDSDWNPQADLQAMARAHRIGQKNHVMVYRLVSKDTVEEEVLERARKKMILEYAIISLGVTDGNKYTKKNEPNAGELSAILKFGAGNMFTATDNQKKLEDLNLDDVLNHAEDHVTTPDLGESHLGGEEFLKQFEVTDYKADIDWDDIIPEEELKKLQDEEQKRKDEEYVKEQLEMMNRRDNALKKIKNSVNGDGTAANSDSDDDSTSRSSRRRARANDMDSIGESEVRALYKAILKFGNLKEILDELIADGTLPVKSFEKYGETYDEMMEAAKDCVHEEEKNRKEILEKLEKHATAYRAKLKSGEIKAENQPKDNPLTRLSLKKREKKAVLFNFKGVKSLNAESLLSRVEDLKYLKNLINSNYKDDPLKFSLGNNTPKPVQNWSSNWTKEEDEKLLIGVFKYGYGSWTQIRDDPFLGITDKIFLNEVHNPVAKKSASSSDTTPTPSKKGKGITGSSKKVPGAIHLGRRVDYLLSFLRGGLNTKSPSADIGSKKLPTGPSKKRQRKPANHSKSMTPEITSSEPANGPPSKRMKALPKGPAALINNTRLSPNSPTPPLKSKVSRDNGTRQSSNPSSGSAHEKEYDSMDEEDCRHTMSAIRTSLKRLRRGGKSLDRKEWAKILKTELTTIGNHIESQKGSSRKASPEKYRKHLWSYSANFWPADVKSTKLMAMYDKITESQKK

Sequence of Sialic acid-binding Ig-like lectin 9 (Homo sapiens) (Q9Y336 whole entry): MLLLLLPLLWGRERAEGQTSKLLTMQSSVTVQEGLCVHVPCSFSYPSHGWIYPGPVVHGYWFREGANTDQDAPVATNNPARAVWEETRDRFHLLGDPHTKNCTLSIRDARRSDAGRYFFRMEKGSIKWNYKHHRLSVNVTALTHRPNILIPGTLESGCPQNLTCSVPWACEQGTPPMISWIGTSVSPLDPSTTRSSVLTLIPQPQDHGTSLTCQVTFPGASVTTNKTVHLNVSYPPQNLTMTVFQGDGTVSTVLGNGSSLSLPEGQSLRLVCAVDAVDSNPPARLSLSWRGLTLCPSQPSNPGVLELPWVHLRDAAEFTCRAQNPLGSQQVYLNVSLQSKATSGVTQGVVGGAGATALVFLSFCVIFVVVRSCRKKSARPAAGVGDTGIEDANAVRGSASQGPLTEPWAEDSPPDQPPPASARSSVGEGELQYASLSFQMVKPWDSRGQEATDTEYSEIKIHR
Sequence of Protein translocase subunit SecA (Escherichia coli (strain K12)) (P10408 whole entry): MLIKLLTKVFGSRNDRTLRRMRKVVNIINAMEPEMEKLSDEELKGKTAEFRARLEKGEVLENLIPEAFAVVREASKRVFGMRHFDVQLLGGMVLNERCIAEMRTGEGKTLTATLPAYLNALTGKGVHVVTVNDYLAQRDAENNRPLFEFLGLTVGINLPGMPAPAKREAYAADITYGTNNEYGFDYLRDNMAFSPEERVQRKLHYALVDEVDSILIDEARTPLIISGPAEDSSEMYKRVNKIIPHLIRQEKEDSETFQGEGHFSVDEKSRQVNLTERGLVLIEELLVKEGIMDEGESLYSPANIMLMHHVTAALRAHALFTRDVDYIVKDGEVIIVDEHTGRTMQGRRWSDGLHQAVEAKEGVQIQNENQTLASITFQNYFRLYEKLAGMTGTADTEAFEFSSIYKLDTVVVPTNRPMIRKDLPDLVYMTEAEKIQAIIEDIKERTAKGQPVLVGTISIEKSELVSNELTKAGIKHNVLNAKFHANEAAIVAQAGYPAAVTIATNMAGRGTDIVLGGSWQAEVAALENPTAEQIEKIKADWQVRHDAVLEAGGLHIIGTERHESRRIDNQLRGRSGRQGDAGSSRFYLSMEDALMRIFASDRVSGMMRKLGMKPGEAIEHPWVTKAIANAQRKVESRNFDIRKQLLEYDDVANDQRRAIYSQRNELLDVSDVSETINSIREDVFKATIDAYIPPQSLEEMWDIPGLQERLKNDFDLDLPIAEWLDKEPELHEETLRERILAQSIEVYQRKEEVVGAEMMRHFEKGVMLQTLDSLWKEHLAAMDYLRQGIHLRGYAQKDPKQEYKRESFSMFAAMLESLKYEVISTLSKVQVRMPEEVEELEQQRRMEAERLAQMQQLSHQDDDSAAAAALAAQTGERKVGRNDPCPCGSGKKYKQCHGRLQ

Compound	Percent Effect [1] [%]	Percent Effect [2] [%]	Percent Effect [3] [%]	Percent Effect [4] [%]	Percent Effect (Trypanosoma cruzi) [%]	Percent Effect [5] [%]	Percent Effect [6] [%]	Percent Effect (Homo sapiens) [%]	Percent Effect [7] [%]	Percent Effect [8] [%]	Percent Effect [9] [%]
CCN1CCN(S(=O)(=O)c2ncn(C)c2Cl)CC1	-6.34	6.94	-0.0263	3.04	-3.79	1.77	21.4	6.76	1.05	10.3	-1.92
CCn1cc(CN2CC3CCCN3C[C@H]2C)c(C)n1 (stereo partly specified)	-2.31	9.46	3.58	-8.58	-1.98	-2.09	20.3	2	4.3	9.09	-14.7
O=C(NC(CO)CO)c1coc(COc2cccc(F)c2)n1	-2.81	18.9	1.42	15.9	2.44	10.2	9.19	-0.407	7.53	21	-4.2
O=C(c1cnccn1)N1CCc2ncnc(-c3cccnc3)c2CC1	-5.31	2.67	-1.38	-1.29	0.386	-43.5	6.33	-9.47	0	5	-3.12
Cc1ccc(CN(C)C(=O)CN2CCOC(Cn3cncn3)C2)o1 (stereo unspecified)	1.63	15.2	-6.86	-11.8	-7.46	9.89	13	16.3	5.42	11.4	-2.75
Cn1cc(-c2ncnc3c2CCN(C(=O)N2CCOCC2)CC3)cn1	-2.9	0	-3.79	15.2	3.03	1.24	9.53	-0.161	1.07	8.64	-11.6
Cc1cc2c(=O)n3c(nc2s1)CCN(C(=O)c1ccncc1)CC3	0.412	1.35	20.6	7.55	-4.74	3.02	9.98	0.756	2.15	6.49	-4.17
Cc1ccc(CN2C[C@@H]3COC[C@H](C(=O)N4CCCCO4)[C@@H]3C2)o1	-1.82	13.3	7.57	2.5	1.57	-1.17	4.32	0.512	7.45	19.2	-3.93
COCc1nc2cc(NCc3ccc(C)o3)ccc2o1	-4.96	13.5	-42.7	8.51	6.05	37.1	14.3	-1.74	13.9	15.8	-2.51
COc1c(CNCCNC(=O)Cc2ccc(F)cc2)c(C)nn1C	-1.17	13.5	1.18	-2.01	-7.52	-4.99	13.1	12.1	1.98	-18.3	-8.36
COCC(=O)NC1CC2(CCN(Cc3ccco3)CC2)c2ccccc21 (stereo unspecified)	-1.45	2.7	-1.83	3.44	-7.92	2.23	24.2	4.53	2.16	5.13	-3.97
c1coc(-c2noc(CN3CCC(c4ccn[nH]4)CC3)n2)c1	-1.24	5.41	-3.37	31.9	5.02	0	16.4	3.15	-1.59	7.32	-4.25
Cc1nc(CO[C@@H]2CN(Cc3cnn(C)c3)[C@@H]3COC[C@@H]32)cs1	-0.847	13.7	1.23	4.76	-2.58	1.6	7.96	2.98	3.12	11.1	3.26
c1cnn(Cc2nnc(C3CCN(C4CCOCC4)CC3)n2C2CC2)c1	-7.04	13.3	-7	24.9	3.99	5.73	16.2	12.2	7.1	16.1	103
Cc1cnn(CC2CCCCN2Cc2nc(-c3ccoc3)no2)c1 (stereo unspecified)	-1.89	16.2	-6.06	4.87	5.19	-5.61	7.75	21.5	8.37	23.5	-6.74
Cc1nc(C)n(CC2CN(c3ncccn3)Cc3nccn3C2)n1 (stereo unspecified)	-6.81	8.11	-2.43	1.67	-3.42	-2.73	6.44	2.81	2.15	11.1	-2.96
